Measured values as given in the supplement of paper PMC11732987, “Enantioselective OTUD7B fragment discovery through chemoproteomics screening and high-throughput optimisation” (Communications Chemistry, 2025).

Key:
Test in all cases: log2 ratio of Biotin-Ahx-Ub-VS probe labelling (fragment/DMSO); higher = less target engagement (more negative = stronger competition), active = hit call of the paper (q ≤ 0.05, log2 ratio ≤ -1)
Conditions in all cases: compound concentration: 200 uM; treatment time: 3 h
USP42 = biological target: T1, USP42 (UniProt Q9H9J4)
T1 sequence (whole entry): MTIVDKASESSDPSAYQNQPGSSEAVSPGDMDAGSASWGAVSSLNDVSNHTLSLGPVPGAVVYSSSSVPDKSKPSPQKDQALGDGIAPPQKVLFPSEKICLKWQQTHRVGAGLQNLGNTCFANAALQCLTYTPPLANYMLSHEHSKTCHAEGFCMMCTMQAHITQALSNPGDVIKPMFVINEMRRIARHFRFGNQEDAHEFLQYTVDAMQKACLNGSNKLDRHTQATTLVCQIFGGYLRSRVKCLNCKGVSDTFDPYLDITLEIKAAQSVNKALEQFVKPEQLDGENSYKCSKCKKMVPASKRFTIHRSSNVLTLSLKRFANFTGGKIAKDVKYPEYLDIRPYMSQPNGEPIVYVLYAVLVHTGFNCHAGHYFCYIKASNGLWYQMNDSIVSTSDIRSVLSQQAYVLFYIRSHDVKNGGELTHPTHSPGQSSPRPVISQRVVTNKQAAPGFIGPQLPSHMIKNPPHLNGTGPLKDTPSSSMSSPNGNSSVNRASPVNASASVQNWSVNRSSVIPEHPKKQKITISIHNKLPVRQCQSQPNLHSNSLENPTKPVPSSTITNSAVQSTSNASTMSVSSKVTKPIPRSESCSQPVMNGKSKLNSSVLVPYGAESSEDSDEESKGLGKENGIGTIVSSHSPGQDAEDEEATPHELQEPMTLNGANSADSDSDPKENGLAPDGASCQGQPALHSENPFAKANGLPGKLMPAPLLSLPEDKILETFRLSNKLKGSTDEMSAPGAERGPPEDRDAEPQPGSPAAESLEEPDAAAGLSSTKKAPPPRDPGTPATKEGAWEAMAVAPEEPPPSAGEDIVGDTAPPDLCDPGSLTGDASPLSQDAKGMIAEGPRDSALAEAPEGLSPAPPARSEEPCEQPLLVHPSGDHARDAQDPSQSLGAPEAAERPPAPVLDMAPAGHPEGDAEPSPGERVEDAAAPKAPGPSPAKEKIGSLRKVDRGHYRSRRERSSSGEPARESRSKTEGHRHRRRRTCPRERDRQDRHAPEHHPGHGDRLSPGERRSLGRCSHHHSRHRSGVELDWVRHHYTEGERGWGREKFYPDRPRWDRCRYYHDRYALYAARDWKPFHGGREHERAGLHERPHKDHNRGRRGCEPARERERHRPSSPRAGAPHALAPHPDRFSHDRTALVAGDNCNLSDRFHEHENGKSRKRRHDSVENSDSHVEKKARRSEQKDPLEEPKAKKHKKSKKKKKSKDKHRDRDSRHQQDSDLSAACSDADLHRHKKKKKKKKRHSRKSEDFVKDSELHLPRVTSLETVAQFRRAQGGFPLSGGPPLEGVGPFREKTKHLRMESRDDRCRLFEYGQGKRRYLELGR
Method in brief: (§1)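 Average log2 ratios of fragment over vehicle were obtained by unpaired t-test from global-median-normalised Spectronaut label-free quantities. Proteins with ≥2 unique peptides were included. HEK293T lysate (495 µg per sample) was treated in triplicate with fragment at 200 µM or vehicle for 3 h, then with Biotin-Ahx-Ub-VS at 0.5 µM final for 1 h, and labelled DUBs were NeutrAvidin-enriched and run by diaPASEF LC-MS/MS.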

USP46 = USP46 (UniProt P62068)
Method in brief: as §1

USP47 = biological target: T2, USP47 (UniProt Q96K76)
T2 sequence (whole entry): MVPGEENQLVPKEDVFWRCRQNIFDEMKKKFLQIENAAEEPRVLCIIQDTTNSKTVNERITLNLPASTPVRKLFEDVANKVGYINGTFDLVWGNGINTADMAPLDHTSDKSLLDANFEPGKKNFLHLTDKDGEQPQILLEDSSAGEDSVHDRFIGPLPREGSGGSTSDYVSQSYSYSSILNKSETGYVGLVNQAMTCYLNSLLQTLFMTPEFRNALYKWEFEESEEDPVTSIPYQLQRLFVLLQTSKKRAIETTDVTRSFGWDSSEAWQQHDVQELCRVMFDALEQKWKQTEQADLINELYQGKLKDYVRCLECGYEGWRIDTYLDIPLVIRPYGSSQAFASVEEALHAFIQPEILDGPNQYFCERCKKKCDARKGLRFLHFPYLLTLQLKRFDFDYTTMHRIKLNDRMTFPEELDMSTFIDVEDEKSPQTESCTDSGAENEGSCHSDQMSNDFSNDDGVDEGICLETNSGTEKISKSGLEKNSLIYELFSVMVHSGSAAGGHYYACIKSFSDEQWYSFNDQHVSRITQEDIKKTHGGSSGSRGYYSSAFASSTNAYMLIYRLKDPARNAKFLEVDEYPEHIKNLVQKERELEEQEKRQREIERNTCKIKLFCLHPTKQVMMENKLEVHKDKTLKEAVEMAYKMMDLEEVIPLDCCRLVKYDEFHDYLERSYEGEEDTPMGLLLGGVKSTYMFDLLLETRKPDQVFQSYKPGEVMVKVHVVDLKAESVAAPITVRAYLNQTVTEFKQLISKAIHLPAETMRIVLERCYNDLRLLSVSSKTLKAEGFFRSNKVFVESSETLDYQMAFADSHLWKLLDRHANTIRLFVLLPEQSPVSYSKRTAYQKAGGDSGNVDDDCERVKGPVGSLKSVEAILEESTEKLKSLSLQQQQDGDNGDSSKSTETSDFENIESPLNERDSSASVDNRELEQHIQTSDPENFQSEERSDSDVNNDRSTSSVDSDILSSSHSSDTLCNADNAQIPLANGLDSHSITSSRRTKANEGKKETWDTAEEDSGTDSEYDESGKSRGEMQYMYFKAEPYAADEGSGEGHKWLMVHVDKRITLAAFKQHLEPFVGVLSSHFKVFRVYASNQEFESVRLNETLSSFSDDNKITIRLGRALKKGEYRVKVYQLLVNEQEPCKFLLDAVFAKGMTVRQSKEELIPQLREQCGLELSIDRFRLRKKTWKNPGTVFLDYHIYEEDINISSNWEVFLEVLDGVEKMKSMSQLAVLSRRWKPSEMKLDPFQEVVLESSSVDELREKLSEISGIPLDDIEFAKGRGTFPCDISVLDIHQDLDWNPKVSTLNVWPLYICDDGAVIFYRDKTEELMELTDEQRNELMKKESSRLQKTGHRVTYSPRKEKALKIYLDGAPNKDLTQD
Method in brief: as §1

USP48 = biological target: T3, USP48 (UniProt Q86UV5)
T3 sequence (whole entry): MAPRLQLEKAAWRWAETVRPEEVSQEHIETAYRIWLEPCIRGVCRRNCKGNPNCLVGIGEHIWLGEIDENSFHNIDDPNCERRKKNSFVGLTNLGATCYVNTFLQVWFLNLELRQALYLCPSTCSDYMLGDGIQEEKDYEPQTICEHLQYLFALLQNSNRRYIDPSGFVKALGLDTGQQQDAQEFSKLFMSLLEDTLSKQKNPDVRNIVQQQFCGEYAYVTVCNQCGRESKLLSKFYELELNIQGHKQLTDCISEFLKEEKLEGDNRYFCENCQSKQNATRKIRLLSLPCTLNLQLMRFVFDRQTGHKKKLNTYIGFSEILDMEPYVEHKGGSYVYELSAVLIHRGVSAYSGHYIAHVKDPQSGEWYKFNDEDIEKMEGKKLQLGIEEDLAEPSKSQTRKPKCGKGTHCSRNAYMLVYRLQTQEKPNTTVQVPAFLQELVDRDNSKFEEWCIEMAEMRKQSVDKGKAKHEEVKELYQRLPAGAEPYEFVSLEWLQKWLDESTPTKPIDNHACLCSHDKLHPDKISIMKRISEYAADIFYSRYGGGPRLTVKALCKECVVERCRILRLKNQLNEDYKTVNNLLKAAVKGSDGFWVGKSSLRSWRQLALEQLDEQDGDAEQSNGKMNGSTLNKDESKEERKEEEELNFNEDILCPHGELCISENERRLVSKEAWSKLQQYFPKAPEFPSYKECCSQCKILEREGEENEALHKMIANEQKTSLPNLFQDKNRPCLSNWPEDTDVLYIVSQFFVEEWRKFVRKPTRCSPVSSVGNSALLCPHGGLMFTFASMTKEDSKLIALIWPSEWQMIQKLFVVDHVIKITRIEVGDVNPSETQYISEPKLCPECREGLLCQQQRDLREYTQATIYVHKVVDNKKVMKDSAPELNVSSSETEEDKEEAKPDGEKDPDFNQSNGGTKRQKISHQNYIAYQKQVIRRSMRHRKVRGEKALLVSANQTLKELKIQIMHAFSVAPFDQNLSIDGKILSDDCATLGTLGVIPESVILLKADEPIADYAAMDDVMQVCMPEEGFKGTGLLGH
Method in brief: as §1

USP5 = biological target: T4, USP5 (UniProt P45974)
T4 sequence (whole entry): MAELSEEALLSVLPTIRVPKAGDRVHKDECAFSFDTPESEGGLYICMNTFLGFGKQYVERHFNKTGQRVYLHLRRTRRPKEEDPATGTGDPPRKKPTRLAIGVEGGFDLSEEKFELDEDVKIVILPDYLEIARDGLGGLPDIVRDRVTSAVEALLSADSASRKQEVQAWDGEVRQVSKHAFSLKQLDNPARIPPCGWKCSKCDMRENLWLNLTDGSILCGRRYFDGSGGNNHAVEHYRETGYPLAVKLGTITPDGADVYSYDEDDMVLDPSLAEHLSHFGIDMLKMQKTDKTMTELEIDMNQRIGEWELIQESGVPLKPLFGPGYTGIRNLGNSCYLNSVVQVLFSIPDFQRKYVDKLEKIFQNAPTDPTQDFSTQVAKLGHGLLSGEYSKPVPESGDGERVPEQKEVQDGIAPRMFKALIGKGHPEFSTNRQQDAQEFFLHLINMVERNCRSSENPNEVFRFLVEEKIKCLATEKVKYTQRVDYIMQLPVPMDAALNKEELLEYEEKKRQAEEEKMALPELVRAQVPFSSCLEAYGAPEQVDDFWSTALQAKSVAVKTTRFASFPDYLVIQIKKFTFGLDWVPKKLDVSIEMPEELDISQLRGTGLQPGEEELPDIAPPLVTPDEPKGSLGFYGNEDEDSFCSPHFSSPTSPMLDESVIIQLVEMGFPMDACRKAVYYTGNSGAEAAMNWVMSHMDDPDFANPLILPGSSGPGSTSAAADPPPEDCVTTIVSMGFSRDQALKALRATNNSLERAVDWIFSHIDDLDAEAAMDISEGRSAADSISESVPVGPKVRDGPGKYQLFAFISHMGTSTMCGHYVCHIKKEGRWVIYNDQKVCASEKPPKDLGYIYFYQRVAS
Method in brief: as §1

USP54 = USP54 (UniProt Q70EL1)
Method in brief: as §1

USP7 = USP7 (UniProt Q93009)
Method in brief: as §1

USP8 = biological target: T5, USP8 (UniProt P40818)
T5 sequence (whole entry): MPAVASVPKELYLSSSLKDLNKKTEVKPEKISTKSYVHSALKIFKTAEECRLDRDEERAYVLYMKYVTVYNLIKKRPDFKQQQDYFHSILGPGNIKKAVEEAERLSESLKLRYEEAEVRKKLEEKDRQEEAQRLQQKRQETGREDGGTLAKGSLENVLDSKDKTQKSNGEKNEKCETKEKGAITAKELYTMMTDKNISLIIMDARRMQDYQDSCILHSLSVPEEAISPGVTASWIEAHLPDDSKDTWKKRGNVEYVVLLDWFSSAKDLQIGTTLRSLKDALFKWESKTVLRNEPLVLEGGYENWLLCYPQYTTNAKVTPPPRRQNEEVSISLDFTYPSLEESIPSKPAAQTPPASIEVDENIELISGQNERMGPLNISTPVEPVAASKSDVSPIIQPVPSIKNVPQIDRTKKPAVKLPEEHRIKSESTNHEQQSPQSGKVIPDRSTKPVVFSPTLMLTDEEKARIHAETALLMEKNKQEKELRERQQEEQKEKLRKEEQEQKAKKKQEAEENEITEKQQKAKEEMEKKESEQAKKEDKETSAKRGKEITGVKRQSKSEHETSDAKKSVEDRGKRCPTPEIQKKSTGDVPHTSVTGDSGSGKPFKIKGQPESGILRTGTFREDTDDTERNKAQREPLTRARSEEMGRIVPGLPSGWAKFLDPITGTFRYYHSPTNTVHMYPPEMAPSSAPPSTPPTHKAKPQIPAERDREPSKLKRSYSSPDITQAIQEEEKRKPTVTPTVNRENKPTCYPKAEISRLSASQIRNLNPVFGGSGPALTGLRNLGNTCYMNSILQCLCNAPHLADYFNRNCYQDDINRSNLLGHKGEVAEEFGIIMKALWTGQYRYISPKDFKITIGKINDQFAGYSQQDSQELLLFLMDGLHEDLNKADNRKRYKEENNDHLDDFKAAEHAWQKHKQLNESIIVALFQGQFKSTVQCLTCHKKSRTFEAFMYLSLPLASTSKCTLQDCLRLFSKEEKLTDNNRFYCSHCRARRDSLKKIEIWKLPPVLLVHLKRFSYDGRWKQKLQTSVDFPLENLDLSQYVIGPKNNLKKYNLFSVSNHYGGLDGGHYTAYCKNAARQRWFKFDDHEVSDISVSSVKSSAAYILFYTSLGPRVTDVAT
Method in brief: as §1

USP9X = USP9X (UniProt Q93008)
Method in brief: as §1

UniProt O00487 = biological target: UniProt O00487
Method in brief: as §1

Measured: log2 ratio of Biotin-Ahx-Ub-VS probe labelling

Sequence of USP54 (Q70EL1 whole entry): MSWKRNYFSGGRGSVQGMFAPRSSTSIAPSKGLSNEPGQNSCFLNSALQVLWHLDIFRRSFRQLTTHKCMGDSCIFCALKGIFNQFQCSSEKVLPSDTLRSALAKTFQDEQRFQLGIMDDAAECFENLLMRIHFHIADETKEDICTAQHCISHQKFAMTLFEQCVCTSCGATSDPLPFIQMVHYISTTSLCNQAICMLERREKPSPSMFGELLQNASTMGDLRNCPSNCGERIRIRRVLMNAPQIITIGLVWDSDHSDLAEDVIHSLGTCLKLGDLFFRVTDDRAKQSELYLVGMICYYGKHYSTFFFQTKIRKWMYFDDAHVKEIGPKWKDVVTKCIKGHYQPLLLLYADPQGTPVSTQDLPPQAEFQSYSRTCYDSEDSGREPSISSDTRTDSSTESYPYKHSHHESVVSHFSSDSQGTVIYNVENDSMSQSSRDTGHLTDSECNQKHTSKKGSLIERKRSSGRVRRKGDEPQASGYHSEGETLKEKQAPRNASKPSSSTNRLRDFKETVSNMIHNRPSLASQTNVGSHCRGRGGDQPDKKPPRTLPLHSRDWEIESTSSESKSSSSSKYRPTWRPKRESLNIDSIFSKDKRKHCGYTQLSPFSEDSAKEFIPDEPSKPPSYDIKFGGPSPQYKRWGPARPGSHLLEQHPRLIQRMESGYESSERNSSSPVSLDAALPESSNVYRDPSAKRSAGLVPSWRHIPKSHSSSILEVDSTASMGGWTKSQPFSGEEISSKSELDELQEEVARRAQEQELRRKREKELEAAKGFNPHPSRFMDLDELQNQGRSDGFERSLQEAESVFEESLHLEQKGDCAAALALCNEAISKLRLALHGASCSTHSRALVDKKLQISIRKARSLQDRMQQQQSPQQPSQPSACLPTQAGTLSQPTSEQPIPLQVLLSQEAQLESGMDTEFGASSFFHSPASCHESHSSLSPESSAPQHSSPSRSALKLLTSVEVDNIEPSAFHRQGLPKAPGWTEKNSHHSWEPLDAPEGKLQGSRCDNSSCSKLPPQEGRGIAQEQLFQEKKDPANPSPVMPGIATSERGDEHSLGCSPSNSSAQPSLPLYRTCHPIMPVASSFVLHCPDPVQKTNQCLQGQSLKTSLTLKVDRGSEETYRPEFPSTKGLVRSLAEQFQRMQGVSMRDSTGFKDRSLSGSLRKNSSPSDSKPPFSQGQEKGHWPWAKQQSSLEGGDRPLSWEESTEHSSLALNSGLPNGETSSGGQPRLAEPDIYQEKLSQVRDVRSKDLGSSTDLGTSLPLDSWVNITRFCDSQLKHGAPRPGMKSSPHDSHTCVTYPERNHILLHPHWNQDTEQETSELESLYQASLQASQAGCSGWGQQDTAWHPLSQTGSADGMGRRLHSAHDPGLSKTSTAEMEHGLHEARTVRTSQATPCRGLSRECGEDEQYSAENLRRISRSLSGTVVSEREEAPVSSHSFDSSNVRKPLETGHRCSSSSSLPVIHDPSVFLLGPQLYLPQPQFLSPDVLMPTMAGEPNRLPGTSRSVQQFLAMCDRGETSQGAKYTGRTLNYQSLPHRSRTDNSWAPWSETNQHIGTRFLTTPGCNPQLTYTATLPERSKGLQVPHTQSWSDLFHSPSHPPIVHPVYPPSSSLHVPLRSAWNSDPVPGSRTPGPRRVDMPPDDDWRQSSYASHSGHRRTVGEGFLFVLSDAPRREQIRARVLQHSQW
Sequence of USP7 (Q93009 whole entry, looked up): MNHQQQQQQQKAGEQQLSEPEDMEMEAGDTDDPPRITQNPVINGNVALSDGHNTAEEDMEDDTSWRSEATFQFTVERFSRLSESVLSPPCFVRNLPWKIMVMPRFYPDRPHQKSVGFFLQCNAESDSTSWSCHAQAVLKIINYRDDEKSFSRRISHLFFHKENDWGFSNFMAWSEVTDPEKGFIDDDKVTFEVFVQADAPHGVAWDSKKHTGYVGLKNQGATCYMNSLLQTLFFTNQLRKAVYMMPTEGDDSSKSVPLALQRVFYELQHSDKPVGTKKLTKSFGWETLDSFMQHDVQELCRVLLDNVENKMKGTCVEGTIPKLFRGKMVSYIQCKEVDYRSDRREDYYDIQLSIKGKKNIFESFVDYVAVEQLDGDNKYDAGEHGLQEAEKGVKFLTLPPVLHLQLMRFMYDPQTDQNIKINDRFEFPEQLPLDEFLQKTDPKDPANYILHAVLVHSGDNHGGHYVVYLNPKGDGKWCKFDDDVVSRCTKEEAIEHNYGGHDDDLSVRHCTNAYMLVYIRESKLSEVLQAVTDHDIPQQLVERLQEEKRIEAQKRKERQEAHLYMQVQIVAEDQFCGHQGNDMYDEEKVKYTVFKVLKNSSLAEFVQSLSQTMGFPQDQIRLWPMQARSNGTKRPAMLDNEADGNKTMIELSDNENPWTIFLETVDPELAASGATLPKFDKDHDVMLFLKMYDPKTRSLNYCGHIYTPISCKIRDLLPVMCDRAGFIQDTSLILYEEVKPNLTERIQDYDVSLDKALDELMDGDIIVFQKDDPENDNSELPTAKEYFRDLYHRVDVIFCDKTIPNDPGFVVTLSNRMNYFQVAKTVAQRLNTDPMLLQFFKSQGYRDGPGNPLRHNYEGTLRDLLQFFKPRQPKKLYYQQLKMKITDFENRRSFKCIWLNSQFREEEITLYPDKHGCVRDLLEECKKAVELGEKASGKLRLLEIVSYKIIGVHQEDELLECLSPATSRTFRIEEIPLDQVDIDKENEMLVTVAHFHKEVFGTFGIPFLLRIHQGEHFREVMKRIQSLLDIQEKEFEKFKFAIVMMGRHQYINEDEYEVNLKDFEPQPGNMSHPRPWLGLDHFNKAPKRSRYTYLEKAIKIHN
Sequence of UniProt O00487 (O00487 whole entry): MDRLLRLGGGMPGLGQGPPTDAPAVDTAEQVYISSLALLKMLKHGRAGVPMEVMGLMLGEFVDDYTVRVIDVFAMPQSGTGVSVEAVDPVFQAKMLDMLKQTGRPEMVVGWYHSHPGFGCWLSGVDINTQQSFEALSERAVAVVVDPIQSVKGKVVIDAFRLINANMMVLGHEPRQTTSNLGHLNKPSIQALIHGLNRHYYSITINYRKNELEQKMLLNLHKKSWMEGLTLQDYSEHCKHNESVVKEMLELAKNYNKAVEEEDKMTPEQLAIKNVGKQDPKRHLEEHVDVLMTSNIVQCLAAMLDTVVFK
Sequence of USP46 (P62068 whole entry): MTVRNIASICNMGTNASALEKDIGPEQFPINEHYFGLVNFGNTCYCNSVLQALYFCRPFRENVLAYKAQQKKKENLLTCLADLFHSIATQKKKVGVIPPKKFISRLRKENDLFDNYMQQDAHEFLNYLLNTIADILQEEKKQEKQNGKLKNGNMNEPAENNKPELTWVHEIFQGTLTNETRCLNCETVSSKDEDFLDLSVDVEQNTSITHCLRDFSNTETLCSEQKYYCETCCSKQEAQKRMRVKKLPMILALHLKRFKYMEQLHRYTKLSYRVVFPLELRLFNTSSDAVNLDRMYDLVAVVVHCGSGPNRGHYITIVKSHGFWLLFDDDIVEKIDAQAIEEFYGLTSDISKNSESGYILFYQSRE

CC(C)n1nccc1NC(=O)CCl
inactive: USP42 -0.0446 | USP46 0.0362 | USP47 -0.313 | USP48 -0.375 | USP5 0.00439 | USP54 0.614 | USP7 -0.278 | USP8 -0.493 | USP9X -0.225 | UniProt O00487 -0.188
